Screening results from PubChem BioAssay.
An excerpt weighted towards active compounds, which were near 2.8% of everything screened.
SNCA viab count – reduces viability of HEK-293 SNCA reporter cells. HEK-293-SNCA-luc viability, GF-AFC fluorescence, 24 h. Potency, µM (top dose mostly 57.1 µM), hits mostly cytotoxic. hit rate 0.12% among 150,000. AID 1671193; also: nearly all actives have a fitted effect of over 30% in size
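Cytotoxicity counterscreen: after 24 h compound treatment of genome-edited SNCA-luciferase HEK-293 cells, live-cell protease substrate GF-AFC read by fluorescence after 30 min; activity scaled between DMSO (0%) and medium-only (-100%), curves Hill-fitted.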
KDM5B inhibitor – blocks human KDM5B histone demethylase activity. KDM5B demethylase, FDH-coupled NADH fluorescence (FDH is formaldehyde dehydrogenase). Potency, µM (highest dose often 57.7 µM), most hits filed as inhibitors. hit rate 2.6% among 220,000; also: nearly all actives have a fitted effect of over 70% in size
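KDM5BΔAP (200 nM final) in 50 mM HEPES pH 7.5, 0.01% Tween-20 was preincubated 10 min at RT with compound over a concentration range. Substrate mix (H3K4me3 12.5 µM, α-KG 25 µM, Fe²⁺, ascorbate, NAD⁺, FDH) was added, and NADH fluorescence change over 30 min gave dose-response curves.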
IP6K1 inh – inhibitors of human IP6K1; Q92551; IP6K1 kinase, ADP-Glo luminescence, 2 h; stronger effect = lower value; activity change, % (series mostly up to about 58 µM); hit rate 0.81% among 140,000; AID 1645851; in the data active = activity change below about -25%
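ADP-Glo luminescence measures ADP made by human IP6K1 during a 2 h RT reaction with ATP/IP6 (mix at 1.3 mM/130 uM); top library doses 57.5 and 19.1 uM final.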
SNCA expr inh – SNCA gene expression inhibition; HEK-293 SNCA-luciferase knock-in, luminescence, 24 h; Potency, µM (top dose mostly 57.2 µM), most hits filed as inhibitors; hit rate 0.17% among 140,000; AID 1671194; also: nearly all actives have a fitted effect of over 45% in size
Large screens that a line does not name were inactive; ! = not confirmed by another sample. Unless noted, calls follow the shape of the dose curve; as a rule, active = well fitted curve in the direction sought with a large enough effect; inconclusive = small, poorly fitted or top-dose-only effect, or another doubt; inactive = no such curve, though single readings can be large; an effect the other way counts as inactive or inconclusive.

CN(Cc1cccnc1)c1ccc2ncc(Nc3cccc(N[S+](C)(=O)[O-])c3)n2n1	KDM5B inhibitor 18µM
Cc1c(-c2ccc(Cl)cc2)c(=O)oc2c(CN3CCN(CCO)CC3)c(O)ccc12	SNCA viab count inconclusive
CN1CCC2(C1)CN(CC1CC1)c1ccc(C(=O)NCC3CC3)cc12 (configuration not stated)	KDM5B inhibitor 35µM
O=C(Cn1ccn2nc(-c3ccc(F)cc3)c(CO)c2c1=O)NCc1ccccc1Br	KDM5B inhibitor 22µM
CC(C)n1cnnc1-c1nn(C)c2c1CN(C(=O)Cc1c[nH]c3ccccc13)CC2	KDM5B inhibitor 20µM
CC(C)Sc1ncc(Cl)c(C(=O)Nc2ccc(S(=O)(=O)N(C)c3ccccc3)cc2)n1	KDM5B inhibitor inconclusive
CC(=O)N[C@@H]1[C@H](O[C@@H]2c3ccc(c(Cl)c3)Oc3cc4cc(c3O[C@H]3O[C@H](CO)[C@@H](O)[C@H](O)[C@H]3NC(=O)CCCCCCCC(C)C)Oc3ccc(cc3Cl)C[C@H]3NC(=O)[C@H](N)c5ccc(O)c(c5)Oc5cc(O)cc(c5)[C@H](NC3=O)C(=O)N[C@H]4C(=O)N[C@H]3C(=O)N[C@@H]2C(=O)N[C@@H](C(=O)O)c2cc(O)cc(O[C@H]4O[C@H](CO)[C@@H](O)[C@H](O)[C@H]4O)c2-c2cc3ccc2O)O[C@H](CO)[C@@H](O)[C@@H]1O	none (no result: KDM5B inhibitor, IP6K1 inh)
CCN(CC)S(=O)(=O)c1cccc(NC(=O)c2ccccc2OCc2cn3ccccc3n2)c1	none (no result: SNCA viab count, IP6K1 inh, SNCA expr inh)
O=C(c1ccc(-c2ncc3cnc(-c4ccccc4)cn23)cc1)N1CCc2cccnc21	SNCA viab count inconclusive, KDM5B inhibitor 32µM, SNCA expr inh inconclusive
c1nc2nc(Nc3ccc(N4CCOCC4)cc3)nc(NC3CCCCC3)c2[nH]1	SNCA viab count inconclusive, IP6K1 inh -41, SNCA expr inh inconclusive (no result: KDM5B inhibitor)
Cc1cnc(N2CC3CCC(C2)N3CC(F)(F)F)s1	KDM5B inhibitor 56.2µM
Cc1noc(-c2ccn3c(CNC(=O)c4cccnc4)nnc3c2)n1	SNCA expr inh inconclusive
CCN(CC)CC(=O)N1CCC(C(=O)Nc2ccc(-c3nc4ccccc4o3)cc2)CC1	KDM5B inhibitor 28.2µM
O=C(O)c1ccccc1Nc1ccccc1	none (no result: KDM5B inhibitor, IP6K1 inh)
Cc1noc(C)c1-c1cnc(Nc2cc(F)cc(N3CCOCC3)c2)c2c1CCO2	KDM5B inhibitor inconclusive
O=C(Nc1ccc(Cl)cc1Cl)c1ccn2cncc2c1	KDM5B inhibitor 35.5µM
Cc1cn2nc(C(=O)NCc3ccc(Cl)cc3)cc2c(N2CCCC2)n1	KDM5B inhibitor 32µM
CCn1c(SCC(=O)c2ccc(Cl)cc2)nc2c1c(=O)[nH]c(=O)n2C	none (no result: SNCA viab count, IP6K1 inh, SNCA expr inh)
Cc1cn2nc(C(=O)NC3CCCCC3)cc2c(N2CCCC2)n1	KDM5B inhibitor 28µM
COc1cccc(CNC(=O)c2cc(-c3ccc(C)cc3)nc3c2cnn3C)c1	SNCA expr inh inconclusive (no result: KDM5B inhibitor)
CC(C)c1ccc(C(=O)N2CCc3[nH]nc(C(=O)NCCCc4ccccc4)c3C2)cc1	none
O=C1NC2(CCCN(Cc3ccc(OC(F)(F)F)cc3)C2)COc2ccccc21 (configuration not stated)	KDM5B inhibitor 35µM
COc1cc(OC)cc(-c2nc3ccc(-c4ccc(OC)c(OC)c4OC)cc3o2)c1	KDM5B inhibitor 25µM
NCCCN1C(=O)CC[C@H]2CN(C(=O)c3coc4ccccc34)CC[C@H]21	none
COc1ccc(-c2ccc3nnc(CNC(=O)COc4ccc(F)cc4)n3n2)cc1	KDM5B inhibitor 28.2µM
CC(C)OCCNc1nccc(C2(c3ccccc3Cl)CCNCC2)n1	SNCA viab count inconclusive, KDM5B inhibitor inconclusive
O=C(N[C@H]1CCN2C(=O)c3cc(-c4cccs4)ccc3NC(=O)[C@H]12)c1cccc(F)c1	KDM5B inhibitor 28µM
Cc1cccc(C(=O)NCc2nnc3c(-c4nc(C(C)C)no4)cccn23)c1	KDM5B inhibitor 28.2µM
CC[C@H]1CN(C(C)=O)CC[C@H]1CC(=O)NC(C)C	none
CC(C)S(=O)(=O)c1oc(-c2cccs2)nc1S(=O)(=O)c1ccc(F)cc1	SNCA viab count inconclusive, SNCA expr inh 14µM
CCOC(=O)c1cc(NC(=O)CCC(=O)O)ccc1N1CCCCC1	none (no result: SNCA viab count, IP6K1 inh, SNCA expr inh)
c1ccc(CCCN2CC[C@H](c3nnc(-c4ccccc4)o3)C2)cc1	KDM5B inhibitor 31.6µM
COc1ccc(OCC2(C)COc3ccc(C(=O)NCc4cccc(F)c4)cc3N2)cc1 (configuration not stated)	KDM5B inhibitor 31.6µM
CN1CCC2(C1)CN(Cc1ccccc1)c1ccc(C(=O)Nc3ccc(F)cc3)cc12 (configuration not stated)	KDM5B inhibitor inconclusive
COc1ccccc1-c1ncc2c(n1)OCCN(c1cccc(C(F)(F)F)c1)C2=O	SNCA viab count inconclusive, KDM5B inhibitor 32µM
O=C([C@@H]1C[C@H](Oc2ccccc2)CN1C(=O)c1cc2ccccc2[nH]1)N1CCCC1	KDM5B inhibitor 25.1µM
O=C(Nc1cccc(-c2nc3cc(Cl)ccc3o2)c1)c1cccc([N+](=O)[O-])c1	none (no result: SNCA viab count, IP6K1 inh, SNCA expr inh)
CN(C)c1ccc(C(=O)N[C@H]2C[C@@H](c3nc(-c4ccc5ccccc5c4)no3)N(C)C2)cc1	KDM5B inhibitor 35µM
Clc1ccc(-c2nnc([C@H]3CCN(C4CCCCC4)C3)o2)cc1	KDM5B inhibitor 25µM
Cc1nc(CNC(=O)c2ccc3oc(-c4cccc(F)c4)nc3c2)cs1	KDM5B inhibitor 20µM
Fc1ccc(CNC2(Cc3cc(-c4ccccn4)on3)COC2)cc1	none
Cc1nnc(SCc2cc(=O)c3ccccc3[nH]2)s1	none
CN(C)c1cccc(C(=O)NCC2CCN(c3cc(-c4ccccc4)[nH]n3)CC2)c1	KDM5B inhibitor 25µM
COc1ccc(-c2cc(C(=O)NCC3CC3)c3cnn(C)c3n2)cc1	none (no result: KDM5B inhibitor)
Cc1ccc(NC(=O)CCCc2nc(-c3ccco3)no2)cc1Cl	none
CC1CCC2(OC1)OC1CC3C4CCC5C[C@@H](O[C@@H]6O[C@H](CO[C@@H]7OC[C@@H](O)[C@H](O)[C@H]7O)[C@H](O)[C@H](O)[C@H]6O)CC[C@]5(C)C4CC[C@]3(C)C1C2C (some centres not stated)	none (no result: KDM5B inhibitor, SNCA expr inh)
COc1ccc(CC(=O)N[C@@H]2CN(c3ccccn3)C[C@H]2CN(C)C)cc1	KDM5B inhibitor 28µM
Nc1nccc(-c2ccc([N+](=O)[O-])cc2)n1	none (no result: SNCA viab count, IP6K1 inh, SNCA expr inh)
c1ccc(Nc2cc3c(cn2)NCCN(Cc2ccsc2)C3)cc1	KDM5B inhibitor 35µM
CN(CC(=O)N1CCc2c(c(-c3nncn3CC3CC3)nn2C)C1)S(=O)(=O)c1cnc[nH]1	KDM5B inhibitor 22µM
COCCN1Cc2ccc(NCC(C)C)nc2C(C)(C(=O)Nc2ccccc2)C1 (configuration not stated)	KDM5B inhibitor inconclusive
COC(=O)c1nc(NC(=O)CC[C@H]2NC(=O)c3ccccc3NC2=O)sc1C	none
COc1ccc(CNC(=O)C[C@@H]2CCNC[C@@H]2Cc2cc(CC3CCCCC3)on2)cc1	none
CCc1ccc(N2CC(c3noc(-c4ccc(N(C)C)cc4)n3)CC2=O)cc1 (configuration not stated)	KDM5B inhibitor 32µM
O=C(c1cc(C2CC2)nc2onc(C3CCNCC3)c12)N1CCC(F)CC1	none
COc1ccc(Oc2ncc3nc(-c4cccs4)c(=O)n(-c4ccccc4)c3n2)cc1	none (no result: KDM5B inhibitor, IP6K1 inh)
O=C(c1nc(-c2ccc(F)cc2)c2cnccn12)N1CCOCC1	KDM5B inhibitor 40µM
COC(=O)c1ccc(Oc2c(C)oc3cc(OC(=O)c4ccccc4)ccc3c2=O)cc1	none (no result: SNCA viab count, IP6K1 inh, SNCA expr inh)
Cc1cn2nc(C(=O)NCc3ccccc3C(F)(F)F)cc2c(N2CCSCC2)n1	KDM5B inhibitor inconclusive
